aSyn 5UTR act – Activators working through SNCA 5'UTR binding (MLPCN); alpha-synuclein 5'UTR reporter, activators screen; activity score, % (tested at 7.5 µM), hits read low; actives 7.1% (n = 300,000); AID 1814; in the data active = activity score below about -60%
Numbers stand for hits. Only a sample is shown.

For COC(=O)c1ccccc1SC(CC(=O)c1ccccc1)c1ccc(F)cc1 (configuration not stated) the results were aSyn 5UTR act -68.
`Nn1c(SCc2ccccc2)nc2c(cnn2-c2ccccc2)c1=O` gave aSyn 5UTR act -90.
Screening Cc1ccc(N(CC(=O)Nc2ccc(-c3nc4ccc(C)cc4s3)cc2)S(C)(=O)=O)cc1 returned aSyn 5UTR act -203.
Screening COCCNC(=O)c1ccc(-c2csc(C)n2)cc1 returned aSyn 5UTR act -64.
`C(=N\Nc1nc2ccccc2s1)/c1ccccn1` gave aSyn 5UTR act inactive.
`COCCN(Cc1nc(-c2ccc(-c3ccccc3)cc2)oc1C)C(C)C` gave aSyn 5UTR act -215.
`CC(C)(C)NC(=O)N1CCN(c2nc3ccc(Cl)cc3s2)CC1` gave aSyn 5UTR act -156.1.
`O=C(c1cc2cc(F)ccc2[nH]1)N1CCc2ccccc21` gave aSyn 5UTR act -176.7.
For Cc1ccc2cc(NC(=O)c3ccccc3)ccc2n1 the results were aSyn 5UTR act -84.5.
`Cc1cc(C)n(-c2ccc(C(=O)NC3=NCCS3)cc2)n1` gave aSyn 5UTR act -110.
Screening O=C1CC(c2ccccc2Cl)=NN(c2ncnc3ccccc23)C1=O returned aSyn 5UTR act -74.
COc1cccc(OCc2nnc(-c3cccs3)o2)c1 was read as aSyn 5UTR act -142.
For CC(=O)c1ccc(NC(=O)Nc2ccc([N+](=O)[O-])cc2)cc1 the results were aSyn 5UTR act -148.0.
For CCCCC(=O)NC(c1ccc(Cl)cc1Cl)c1ccc2cccnc2c1O (configuration not stated) the results were aSyn 5UTR act inactive.
CCC1CCCCN1C(=O)CCCc1ccccc1 (configuration not stated) was read as aSyn 5UTR act -105.
Cc1ccc2nc(-c3ccc(NC(=S)NC(=O)CC(C)C)cc3)sc2c1 was read as aSyn 5UTR act -178.
Screening CNC(=S)Nc1ccc(-c2nc3ccc(C)cc3s2)cc1 returned aSyn 5UTR act -91.
Screening CC(C)N1CCc2c(sc(NC(=O)c3ccc([N+](=O)[O-])o3)c2C(N)=O)C1 returned aSyn 5UTR act inactive.
For O=C1/C(=C/c2cccnc2)CC/C1=C\c1cccnc1 the results were aSyn 5UTR act -65.
For CC1=CC(=C2C(=O)c3ccccc3C2=O)C=C(C)O1 the results were aSyn 5UTR act -128.6.
Screening O=C(NCc1cccs1)Nc1cccc(Cl)c1 returned aSyn 5UTR act -120.
For Cc1nc2ccccn2c1C(=O)N=Nc1c(O)[nH]c2ccccc12 the results were aSyn 5UTR act -103.
O=C(CSc1nc2ccccc2o1)c1ccccc1 was read as aSyn 5UTR act -95.
O=C(NCCc1ccccc1)Nc1ccc2c(c1)OCO2 was read as aSyn 5UTR act -80.
Screening Oc1ccccc1-c1csc(-c2ccccc2)n1 returned aSyn 5UTR act -122.
`COc1ccc(C(=O)NCCC2=CCCCC2)cc1OC1CCN(C(C)C)CC1` gave aSyn 5UTR act -74.
For COc1ccc2[nH]c3c(NCCCN4CCCC4=O)ncnc3c2c1 the results were aSyn 5UTR act -95.6.
c1ccc(Oc2ccc3ccccc3n2)cc1 was read as aSyn 5UTR act -129.
For Cc1cc(/C=C2\Cc3ccccc3C2=O)c(C)n1-c1ccccc1 the results were aSyn 5UTR act inactive.
COc1cc(OC)c(C2CC(=O)N3CN(c4ccc(C)cc4)CSC3=C2C#N)cc1OC (configuration not stated) was read as aSyn 5UTR act -127.
`O=C(Nc1nccs1)c1ccc(Br)cc1` gave aSyn 5UTR act -161.
CCOc1ccc(-c2nnc(SCC(=O)N3CCOCC3)o2)cc1 was read as aSyn 5UTR act -113.3.
Screening Cc1cc(NC(=O)c2ccccc2)ncc1NC(=O)c1ccco1 returned aSyn 5UTR act -115.3.
CCOC(=O)C1=C(C)C/C(=N\NC(=O)c2ccccc2O)CC1 was read as aSyn 5UTR act -79.
`COc1ccc(-c2cn3cccnc3n2)cc1F` gave aSyn 5UTR act -108.
Screening O=C(Nc1ccc2c(c1)OCO2)Nc1ccc(Br)cn1 returned aSyn 5UTR act -157.
`Cc1cc(C(=O)COC(=O)c2ccc(Cl)c(S(N)(=O)=O)c2)c(C)n1C1CC1` gave aSyn 5UTR act -143.
`CC1CCCCC12NC(=O)N(CC(=O)NC(=O)Nc1ccc3c(c1)OCCO3)C2=O` (configuration not stated) gave aSyn 5UTR act -169.
For CCNC(=S)Nc1ccc(-c2nc3ccccc3[nH]2)cc1 the results were aSyn 5UTR act -161.
CCOC(=O)c1ccc(NC(=O)c2ccccc2[N+](=O)[O-])cc1 was read as aSyn 5UTR act -76.
O=C(CSc1cccc[n+]1[O-])c1cc2ccccc2o1 was read as aSyn 5UTR act -101.
CC(/C=C/c1ccccc1)=N\Nc1nc(C)cc(C)n1 was read as aSyn 5UTR act -96.
For CN(c1ccc(O)cc1)c1nc(-c2cccs2)cs1 the results were aSyn 5UTR act -238.
`O=C(Nc1ccc2c(c1)OCO2)N1CCN(c2ncccn2)CC1` gave aSyn 5UTR act -111.
Screening COc1ccc(-c2noc(-c3ccc(Br)o3)n2)cc1 returned aSyn 5UTR act -212.
Screening COc1ccc(CCNCC(O)Cn2c3ccccc3c3ccccc32)cc1OC (configuration not stated) returned aSyn 5UTR act inactive.
For Clc1ccc2nc(N3CCN(c4ccccc4)CC3)sc2c1 the results were aSyn 5UTR act -109.
`O=[N+]([O-])c1ccccc1/C=N\N1CCN(c2ccccc2)CC1` gave aSyn 5UTR act -201.
`Cc1ccc(C(=O)CC(=O)c2ccccc2)cc1` gave aSyn 5UTR act -238.
`O=c1cnc2ccccc2n1Cc1ccc(Br)cc1` gave aSyn 5UTR act -65.
`O=C(Nc1cc(Cl)ccc1-n1cncn1)c1ccc([N+](=O)[O-])o1` gave aSyn 5UTR act -70.
Screening Cc1ccc(-c2nc3cccnc3s2)cc1NS(C)(=O)=O returned aSyn 5UTR act -186.1.
For C/C(=N\NC(=O)c1cccc(Cl)c1)C1C(=O)c2ccccc2C1=O the results were aSyn 5UTR act -120.
O=C(N=Nc1c(O)[nH]c2ccc(Br)cc12)c1cc(-c2cccs2)nc2ccccc12 was read as aSyn 5UTR act inactive.
For COCCN1CCN(C(=O)c2cc(COc3cc(C)ccc3C)on2)CC1 the results were aSyn 5UTR act -127.
`Cc1[nH]n(-c2ccccc2)c(=O)c1/C=N/Nc1nncc(-c2ccccc2)n1` gave aSyn 5UTR act inactive.
For CCOc1ccc(Nc2ncnc3c2nnn3Cc2ccccc2)cc1 the results were aSyn 5UTR act -79.
`COc1cccc(C(=O)NCCSc2ccc(F)cc2)c1` gave aSyn 5UTR act -157.
Screening O=C(Nc1ccccn1)c1ccc(Cl)s1 returned aSyn 5UTR act -129.
`CCCCC(=O)NC(c1ccccc1)c1ccc2cccnc2c1O` (configuration not stated) gave aSyn 5UTR act inactive.
`O=C(NCCOc1ccccc1)c1cc2ccccc2o1` gave aSyn 5UTR act -81.
O=C(CSc1ccccc1)Nc1nc2ccccc2[nH]1 was read as aSyn 5UTR act -132.
Screening COc1ccc(Cc2nc3ccc(C(=O)NC(C)C)cc3o2)cc1 returned aSyn 5UTR act -107.4.
CC1CCC(=O)N(CCOc2ccccc2)CC1 (configuration not stated) was read as aSyn 5UTR act -80.
CCN(c1ccccc1)S(=O)(=O)c1ccc(Oc2ccc(-n3ccnc3)cc2)nc1 was read as aSyn 5UTR act inactive.

Screening data: PubChem BioAssay, Broad Institute
